SMILES strings stand for the structures. Records with an inconclusive call do not appear. Unmarked numbers belong to inactive results. Active and inactive are the calls of the source. The call rests on the fitted dose curve.
On the % scale 0 is the no-effect control and ±100 the full control effect.

This assay in a line: cAMP Responsive Elements (CRE) small molecule agonists, cell-based qHTS assay (AID 1963590). To be noted: CRE-bla HEK293T, beta-lactamase FRET ratio, 3 h; series mostly up to 92.4 µM; activation: at the top concentration. An excerpt: U.S. Tox21 Program National Center for Advancing Translational Sciences [NCATS] Division of Preclinical Innovation [DPI] U.S. Environmental Protection Agency [EPA] National Institutes of Environmental Health Sciences [NIEHS] National Toxicology Program [NTP] U.S. Food and Drug Administration [FDA] Tox21 Assay Overview: CREB (cyclic-AMP Responsive Element Binding Protein) is a cellular transcription factor. It binds to certain DNA sequences called cAMP Responsive Elements (CRE) and regulates the transcription of the genes. […] This cell line can be used to find agonists/antagonists of the cyclic AMP signaling pathway. The activation of the report gene under culture conditions can be detected by fluorescence intensity. This cell line has been used to screen the Tox21 10K compound library to identify agonists that induce oxidative stress.
Tox21 Assay Protocol Summary: CRE-bla Hek 293T cells were suspended in assay medium (DMEM containing 10% dialyzed FBS, 0.1 mM NEAA, 1 mM sodium pyruvate and 25 mM HEPES) and dispensed at 2,000 cells/5 uL /well into 1536-well black wall/clear bottom plates using a Multidrop Combi (ThermoFisher Scientific, Waltham, MA) dispenser. After the assay plates were incubated at 37 C/5% CO2 for 18 hrs, 23 nL of compounds dissolved in DMSO, positive controls or DMSO only was transferred to the assay plate by a pintool workstation (Kalypsys, San Diego, CA). After the plates were incubated at 37 C/5% CO2 for 3 hrs, 1 uL of LiveBLAzer B/G FRET substrate (Invitrogen, Carlsbad, CA) was added to each well using Bioraptr Flying Reagent Dispenser (FRD, Aurora Discovery, San Diego, CA). The plates were incubated at room temperature for 2 h.
Turning to `C=CC(=O)NCOCC(C)C`, the “activation” value was 0.483%.

On to `CC(=C(CCOC(=O)C(C)C)SSC(CCOC(=O)C(C)C)=C(C)N(C=O)Cc1cnc(C)nc1N)N(C=O)Cc1cnc(C)nc1N`, for which the “activation” value is -1.42% [at 42.5 µM].

Take `CCCCCOC(C)=O`: the “activation” value is -0.995%.

In the case of `Cc1cc(C)c(N=Nc2c(O)c(S(=O)(=O)O)cc3cc(S(=O)(=O)O)ccc23)cc1C`, the activation was -0.168% [at 8.39 µM].

`c1coc(CNc2ncnc3nc[nH]c23)c1`: the “activation” value is -1.4%.

With `C[CH2][Ge]([Cl])([CH2]C)[CH2]C`, the “activation” value is 0.054%.

For the compound `Cc1ccccc1S(=O)(=O)O`, the “activation” value was -0.141%.

Regarding `CC/C=C\CCO`, the “activation” value is 0.0248%.

For the compound `CCCCCCCCCCCCCC`, the “activation” value was 0.125%.

For `Clc1cccc(Cl)c1NC1=NCCN1`, the Potency result was “inactive”.

`CCCCCCCCc1ccc(Nc2ccc(CCCCCCCC)cc2)cc1`: the “activation” value is -0.948% [at 42.5 µM].

On to `BrC1CCC(Br)C(Br)CCC(Br)C(Br)CCC1Br` (stereo not given), for which the “activation” value was -0.77%.

For `CC(=O)OCCOCCOCCOC(C)=O`, the Potency entry is “inactive”.

With `C=CCOCC(CO)(COCC=C)COCC=C`, the “activation” value was -0.763% [at 42.5 µM].

For `CN1CCc2cccc3c2[C@H]1Cc1ccc(O)c(O)c1-3`, the Potency result is “inactive”.

`CC(=O)N(O)CCCCCNC(=O)CCC(=O)N(O)CCCCCNC(=O)CCC(=O)N(O)CCCCCN`: the “activation” value was -0.025% [at 42.5 µM].

With `CC(C)=CCC/C(C)=C/C#N`, the “activation” value is 0.903%.

Take `COc1ccc(NC(C)=O)cc1`: the “activation” value was 0.316%.

As to `CC(=O)/C=C/C1C(C)=CCCC1(C)C` (stereo not given), the “activation” value was 0.324%.

`CCC1CCCCC1`: the “activation” value was -1.04%.

As for `COc1cc(OC)nc(O[C@H](C(=O)O)C(OC)(c2ccccc2)c2ccccc2)n1`, the “activation” value is -3.71% [at 42.5 µM].

Take `NCCCN1CCN(CCCN)CC1`: the “activation” value was 1.24%.

In the case of `c1ccc2c(c1)CCC2`, the “activation” value was -0.0643%.

As to `c1ccc(SCCSc2ccccc2)cc1`, the “activation” value was 2.83%.

As to `NC(=O)c1ncn([C@@H]2O[C@H](CO)[C@@H](O)[C@H]2O)c1O`, the “activation” value was 1.57% [at 42.5 µM].

For the compound `CO[C@@]1(NC(=O)CSC[C@@H](N)C(=O)O)C(=O)N2C(C(=O)O)=C(CSc3nnnn3C)CS[C@@H]21`, the “activation” value is 0% [at 42.5 µM].

`CC(O)C(C)O` (stereo not given): the “activation” value is 1.52%.

Turning to `CCOC(=O)[C@H](CCc1ccccc1)N[C@@H](C)C(=O)N1C(=O)N(C)C[C@H]1C(=O)O`, the “activation” value is 0.0621% [at 42.5 µM].

As for `CC(C=O)c1ccccc1` (stereo not given), the “activation” value was -0.141%.

`CC(C)=O`: the “activation” value is -0.979%.

Take `CCC(=O)OCc1ccccc1`: the “activation” value is 1.17%.

For `COc1ccccc1N=Nc1c(S(=O)(=O)O)cc2cc(S(=O)(=O)O)cc(NC(C)=O)c2c1O`, the “activation” value was 0.0442%.

For `COC(=O)c1ccccc1C`, the “activation” value is 0.36%.

As for `CCN(Cc1cccc(S(=O)(=O)O)c1)c1ccccc1`, the “activation” value is 0.11%.

With `CC(C)OC(=O)CCCCC(=O)OC(C)C`, the “activation” value is -1.54%.

With `O=[N+]([O-])c1ccccc1CCO`, the “activation” value was -0.559%.

As to `CN(C)CCCN(C)CCCN(C)C`, the “activation” value was 0.898%.

Consider `COC(=O)c1ccccc1C(=O)O`, for which the “activation” value is -0.129%.

For the compound `COc1ccc(N=[N+]([O-])c2ccc(OC)cc2)cc1`, the “activation” value is 0.617%.

Take `COCCCC/C(=N\OCCN)c1ccc(C(F)(F)F)cc1`: the “activation” value was 0.104% [at 42.5 µM].

Source of the values: PubChem BioAssay (Tox21).
